Assay results from PubChem BioAssay AID2013 (Sanford-Burnham Center for Chemical Genomics, 2009).
Among all 290,000 compounds or so, about 370 (0.13%) were called active.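 Rule for the calls: active = spots per cell inhibited over 60%, with over 100 cells counted and total cytoplasm intensity under 500,000; inconclusive = wells with under 100 cells, flagged as likely toxic; inactive = the rest.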 The sample as a whole holds a higher share of actives than the screen did. Potency and affinity values are given separately.

Molecular target: G-protein coupled receptor 55 (Homo sapiens) (UniProt Q9Y2T6)
Assay: inhibition of LPI-stimulated GPR55 beta-arrestin translocation – imaging, U2OS, beta-arrestin-GFP, LPI agonist, primary screen (AID 2013);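 note: U2OS cells stably carrying GPR55 and arrestin-GFP stimulated by 5 µM LPI near EC80; imaged beta-arrestin-GFP aggregate spots per cell after agonist stimulation; plate controls were LPI-stimulated DMSO wells for no effect and DMSO wells without LPI for full effect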
Conditions: LPI antagonism, at 10 µM, active compounds read high

Chain of G-protein coupled receptor 55 (Homo sapiens) (Q9Y2T6 whole entry, looked up): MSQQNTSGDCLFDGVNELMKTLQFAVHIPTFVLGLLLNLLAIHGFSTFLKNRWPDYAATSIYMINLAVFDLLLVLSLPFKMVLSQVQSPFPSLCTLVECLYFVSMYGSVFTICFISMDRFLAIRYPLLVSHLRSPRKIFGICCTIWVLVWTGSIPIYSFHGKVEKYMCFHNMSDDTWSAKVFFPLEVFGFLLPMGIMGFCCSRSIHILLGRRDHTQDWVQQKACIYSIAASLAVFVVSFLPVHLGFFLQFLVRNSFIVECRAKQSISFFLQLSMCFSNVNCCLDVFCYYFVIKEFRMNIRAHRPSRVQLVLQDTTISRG

| SMILES | inhibition |
| --- | --- |
| Cc1cc(C)c2nc(-c3ccccn3)cc(C(=O)Nc3cc(C)on3)c2c1 | 1.5% (inactive) |
| O=C(NCc1ccccn1)c1ccc2nc(C3CCCCC3)oc2c1 | -4.5% (inactive) |
| COc1ccc(/C=C2\SC(=O)N(CC(=O)NC3C=CS(=O)(=O)C3)C2=O)cc1 (configuration not stated) | 14.8% (inactive) |
| CCOc1ccc(CN2CCN(CC(O)Cn3c4ccccc4c4ccccc43)CC2)cc1 (configuration not stated) | 79.4% (active) |
| O=C(COc1cccc2cccnc12)N/N=C1\SCC(=O)N1CCc1ccccc1 | 14.1% (inactive) |
| Cc1sc(NC(=O)c2cc(-c3ccc(Cl)cc3)nc3ccccc23)c(C(N)=O)c1C | 28.7% (inactive) |
| CC(=O)N1CCOc2ccc(S(=O)(=O)N3CCC(C)CC3)cc21 | 7.2% (inactive) |
| CCCCn1c(NC(C)=O)c(C#N)c2nc3ccccc3nc21 | 17% (inactive) |
| Cc1ccc(C)c(NC(=O)NNC(=O)CCc2ccccc2)c1 | 11% (inactive) |
| CC(C)CC(=O)NNC(=O)c1ccc(Cl)cc1 | 4.3% (inactive) |
| CCOc1ccc(CCNC(=O)c2ccc(CS(=O)Cc3ccc(Cl)cc3)o2)cc1OCC (configuration not stated) | 13.4% (inactive) |
| COc1cc(NC(=O)c2cnn3c(C(F)F)cc(C4CC4)nc23)c(OC)cc1Cl | 14.7% (inactive) |
| CC1(C)CC(=O)C=C(NCC2CCCO2)C1 (configuration not stated) | 3.1% (inactive) |
| CCOC(=O)C1=C(c2ccccc2)NC(=O)NC1c1ccc(OC)cc1OC (configuration not stated) | 11.3% (inactive) |
| N/C(=N\O)c1ccccc1N1CCCCC1 | -5% (inactive) |
| O=C(NCCCn1ccnc1)c1cc(C2CC2)on1 | -6.4% (inactive) |
| CC1(C)CC(=O)C2=C(C1)N(c1cccc(O)c1)C1=C(C2)C(=O)CC(C)(C)C1 | 28.2% (inactive) |
| Cc1nn2c(N3CCOCC3)cc(C(C)(C)C)nc2c1-c1ccc(Cl)cc1 | -7.5% (inactive) |
| c1ccc(CN2CCC(Nc3nc(-c4cccnc4)nc4ccccc34)CC2)cc1 | 21.2% (inactive) |
| COc1cc(C2c3c(oc4ccc(C)cc4c3=O)C(=O)N2c2cc(C)ccn2)cc(OC)c1OC (configuration not stated) | 17.6% (inactive) |
| O=C(c1cccc(Oc2ccc([N+](=O)[O-])cc2Cl)c1)N1CCOCC1 | -4.4% (inactive) |
| CC(NCC(O)COCc1ccc(Cl)cc1)c1ccccc1 (configuration not stated) | 0.4% (inactive) |
| N#CCC(=O)Nc1ccc(C(=O)OCC(=O)Nc2ccccc2-c2ccccc2)cc1 | 6.7% (inactive) |
| Cc1cccc(C(=O)Oc2ccc(/C=N/NC(=O)c3ccc(O)cc3)cc2)c1 | 0.3% (inactive) |
| N=C1S/C(=C\c2cccc3ccccc23)C(=O)N1c1ccc(F)cc1 | -1.5% (inactive) |

| SMILES | inhibition |
| --- | --- |
| COc1ccc(C(CCNC(C)c2ccccc2)c2ccc(F)cc2)cc1 (configuration not stated) | 29.1% (inactive) |
| COC(=O)c1ccc2c(c1)C(C)(C)C(/C=C/c1ccccc1O)=[N+]2C | 11.5% (inactive) |
| CCCCCCCc1c(C)nc(N2CCOCC2)[nH]c1=O | 3.4% (inactive) |
| CC1(C)Cc2ccccc2-c2nc3ccccc3c(=O)n21 | 0.3% (inactive) |
| Cc1nc([N+](=O)[O-])cn1CC(=O)Nc1ccc(F)c(Cl)c1 | 1.9% (inactive) |
| c1ccc2c(c1)OCC(c1csc3ncnc(N4CCCC4)c13)O2 (configuration not stated) | 26.4% (inactive) |
| CC1=NN(c2ccccc2)C(=O)/C1=C/C=C/c1ccccc1 | 5.8% (inactive) |
| S=c1[nH]nc(CCc2ccc(Cl)cc2)o1 | 9.7% (inactive) |
| O=C(CN(c1ccc(Cl)cc1)S(=O)(=O)c1ccc(Cl)c([N+](=O)[O-])c1)NCCc1ccc(F)cc1 | 7.2% (inactive) |
| Nn1c(SCC(=O)Nc2ccc(F)cc2)nnc1-c1cccnc1 | 16.8% (inactive) |
| Cc1ccc(C(=O)C(C)OC(=O)c2ccccc2[N+](=O)[O-])cc1 (configuration not stated) | 9.5% (inactive) |
| Cc1cc(C(=O)NCC23CC4CC(CC(C4)C2)C3)c(C)o1 | 72.6% (active) |
| CCCCN1C(=O)/C(=C/C=C2\N(C)c3ccccc3C2(C)C)SC1=S | 17.2% (inactive) |
| CCOc1ccc(N(C)S(=O)(=O)c2ccc3[nH]cc(C(=O)NCC4CCCO4)c(=O)c3c2)cc1 (configuration not stated) | 8.3% (inactive) |
| CCn1c(=N)c(C(=O)OC)cc2c(=O)n3ccccc3nc21 | -3.4% (inactive) |
| Cc1ccccc1N1CCN(C(=O)C2CCC(=O)N(C3CCCC3)C2)CC1 (configuration not stated) | 5.6% (inactive) |
| Cc1nonc1NC(=O)CSc1nnc(N)s1 | -5.8% (inactive) |
| Cc1cc2c(cc1S(=O)(=O)Nc1cccc(F)c1)n(C)c(=O)c(=O)n2C | -13.1% (inactive) |
| CN(Cc1ccccc1)C(=O)CCC1CCN(C(=O)CC2=CCCCC2)CC1 | 0.7% (inactive) |
| Cc1cc(C)n(CC(=O)O)c(=O)c1[N+](=O)[O-] | 1.7% (inactive) |
| COC(=O)c1cccc(S(=O)(=O)N2CCC(c3nc4ccccc4o3)CC2)c1 | 4.8% (inactive) |
| COc1c(F)c(F)c(C(=O)Nc2ccc(NC(=O)c3ccco3)cc2)c(F)c1F | 9.4% (inactive) |
| Cc1ccc(CNC(=O)c2nnn(CC(=O)Nc3cccc(C)c3C)c2N)cc1 | 18.1% (inactive) |
| CCN1C(=O)N(CC)C(O)(c2ccccc2)C1(O)c1ccccc1 (configuration not stated) | 14.2% (inactive) |
| COC(=O)C1=CC(C(=O)c2cccs2)=NN(c2ccc(OC)cc2)C1C(=O)OC (configuration not stated) | 7.5% (inactive) |

| SMILES | inhibition |
| --- | --- |
| O=C(N/N=C/c1cccn1-c1ccc([N+](=O)[O-])cc1)C(O)c1ccccc1 (configuration not stated) | 16.8% (inactive) |
| COc1ccccc1-c1c(-c2ccc(O)cc2O)n[nH]c1C(F)(F)F | 5.7% (inactive) |
| Cc1ccccc1CC(=O)N1CCN(C(=O)C2CCCO2)CC1 (configuration not stated) | 10.1% (inactive) |
| C=CCN1C=CC(=CC=C(C#N)C#N)C=C1 | 67.9% (active) |
| CCOc1ccccc1NC(=O)NCc1ccco1 | 11.3% (inactive) |
| CCN(Cc1ccccc1)S(=O)(=O)c1ccc(F)cc1 | 15.1% (inactive) |
| Cc1nnc(-c2cccc(Br)c2)c2cn(-c3ccccc3Cl)nc12 | 7.4% (inactive) |
| C=CCOc1c(CNc2cccc(C(=O)O)c2)cccc1OC | 4.5% (inactive) |
| CSc1nc2ccc(S(=O)(=O)N3CCCCC3)cc2s1 | 10.7% (inactive) |
| O=C(COc1ccc([N+](=O)[O-])cc1)Nc1ccccc1N1CCCC1 | 7.8% (inactive) |
| Cc1nc(C(Cl)(Cl)Cl)nc2[nH]ccc(=O)c12 | 4.1% (inactive) |
| Cc1ccc(C(=O)Nc2ccccc2N2CCCC2)cc1 | -6.2% (inactive) |
| Cn1ccnc1SCC(=O)N1CCc2ccccc21 | -2.6% (inactive) |
| Clc1nc(CN2CCCCC2)nc2sc3c(c12)CCC3 | 5.2% (inactive) |
| CC1=NOC(=O)/C1=C/c1ccc(-c2ccc(Cl)cc2)o1 | 7.3% (inactive) |
| ONC(=Nc1ccccc1)c1ccc(Cl)cc1 | 19.2% (inactive) |
| COc1cc(/C=C(\C#N)C(N)=O)ccc1OS(=O)(=O)c1ccc(C)cc1 | 28.6% (inactive) |
| O=C(O)CSc1ncnc2scc(-c3ccccc3)c12 | 3.8% (inactive) |
| Cc1nc2ccc(S(=O)(=O)N3CCCCC3)cc2s1 | -5.9% (inactive) |
| COc1cccc(C(=O)Nc2cc(C(=O)NCc3ccc(C)cc3)ccc2N2CCC3(CC2)CC(c2ccccc2)=NO3)c1 | 10.8% (inactive) |
| Cc1cc(C)nc(NS(=O)(=O)c2ccc(NC(=O)C3CC3)cc2)n1 | 0% (inactive) |
| CCOC(=O)N1CCC(=NNC(=O)Cn2ccc(C(F)(F)F)n2)CC1 | -11.4% (inactive) |
| CCOc1ccc(NC(=O)c2c[nH]n3c(=O)cc(C4CCN(C(=O)OC(C)(C)C)CC4)nc23)cc1 | 16.4% (inactive) |
| COc1ccc(Br)cc1/C=N/Nc1cccc(C(=O)O)c1 | 1% (inactive) |
| Cc1ccc(N2C(=O)C3CCCN3C2=S)cc1C (configuration not stated) | 3.3% (inactive) |

| SMILES | inhibition |
| --- | --- |
| CCCNC(=O)c1nnsc1Sc1ccc(Cl)cc1 | -10.7% (inactive) |
| COc1ccc(NC(=O)N2CCN(c3cccc(C(F)(F)F)c3)CC2)cc1 | 12.5% (inactive) |
| Clc1ccccc1C(c1ccccc1)(c1ccccc1)n1ccnc1 | 98.7% (active) |
| Cc1ccc(N2C(=O)CC(N(CCc3ccccc3)C(=S)Nc3ccc(N(C)C)cc3)C2=O)cc1 (configuration not stated) | 0.8% (inactive) |
| O=C(NCc1ccccc1)c1ccc(C2SCC(=O)N2Cc2ccccc2)cc1 (configuration not stated) | 4.1% (inactive) |
| O=C(CCCn1c(=S)[nH]c2cc3c(cc2c1=O)OCO3)N1CCN(c2ccccn2)CC1 | 10.5% (inactive) |
| Cc1ccccc1-n1cc(CNC(=O)CCc2nnc(CCc3ccccc3)o2)cn1 | 9.1% (inactive) |
| CCCCC(O)(CCCC)C(=O)NN(C(=O)c1cccnc1Cl)c1ccccc1 | 6.1% (inactive) |
| O=[N+]([O-])c1ccc(N/N=C\c2cccn2-c2ccccc2)nc1 | 89.6% (active) |
| COc1cc(C(=O)N2CCN(C(=O)c3cccc4ccccc34)CC2)cc(OC)c1OC | 4.5% (inactive) |
| CCOC(=O)C1CCCN(S(=O)(=O)c2cc(Br)cc3c2N(C(=O)CC)CC3)C1 (configuration not stated) | -0.6% (inactive) |
| CCN(CC)S(=O)(=O)c1ccc(NCC2COc3ccccc3O2)c([N+](=O)[O-])c1 (configuration not stated) | 8.6% (inactive) |
| O=C1/C(=C/c2ccc([N+](=O)[O-])cc2)CCc2ccccc21 | 6.9% (inactive) |
| O=C(O)CSc1nc2ccccc2n1-c1ccccc1 | 6.1% (inactive) |
| COc1ccc(S(=O)(=O)NN(C)C)cc1N(C)S(=O)(=O)c1ccc(Cl)cc1 | 9.7% (inactive) |
| Cc1cccc(C(=O)N(CCc2ccccc2)Cc2ccccc2)c1[N+](=O)[O-] | 14% (inactive) |
| CC(C)n1cnc2c(Nc3ccc(C(=O)O)cc3)nc(Cl)nc21 | 8.9% (inactive) |
| CCn1cnc2c1c(=O)n(Cc1ccc(C(=O)OC)cc1)c(=O)n2Cc1ccccc1 | 6% (inactive) |
| COc1ccc(C(=O)NCC(=O)N2CCC3(CC2)NCCc2[nH]cnc23)cc1 | -11.2% (inactive) |
| O=C(N/N=C\c1ccncc1)c1ccc(Br)s1 | -6.3% (inactive) |
| Cc1ccc(S(=O)(=O)N2CCCCC2)cc1NC(=O)COC(=O)C1CC2C=CC1C2 (configuration not stated) | -2.7% (inactive) |
| O=C(Nc1ccc(F)cc1F)c1cc(-c2ccco2)nc2ccccc12 | 7.3% (inactive) |
